Drawing on PubChem BioAssay (NCI), this text covers growth for five compounds.

The panel holds about 83,000 compounds, 20% with a hit somewhere; the sample as a whole holds those more often.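 96-well plates, one dose, 48 hours. Percent growth reported; active if below 10.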 The source made the active and inactive calls.

This assay concerns HL-60(TB) leukemia. The assay can be described thus: NCI-60 one-dose screen, 48 h (100 = growth as untreated, 0 = no growth, -100 = all killed). As to conditions: 10 µM unless noted.
With `COc1cc(-c2nc3cc(Cl)c(Cl)cc3[nH]2)ccc1OCC(=O)N=Nc1c(O)[nH]c2ccc(Cl)cc12`, the growth is -32.7% (active).
With `COC(=O)C(O)c1ccccc1` (stereo not given), the growth was 109% (inactive).
For `Cc1ccc(NSc2ccccc2[N+](=O)[O-])cc1` the value was -6.97% (active); for `Cc1cccc(/C=C/c2c(C(=O)/C=C/c3ccccc3)c(C)nc3ccccc23)c1`, -15.8% (active); for `O=C1/C(=C/c2ccc(C(F)(F)F)cc2)COc2ccc(O)cc21`, -36.1% (active).
